Results on 7 compounds are retold here after PubChem BioAssay (Tox21).

Experiment [1] has as its target Thyrotropin receptor (Homo sapiens) (UniProt P16473). Description: qHTS assay to identify small molecule antagonists of the thyroid stimulating hormone receptor (TSHR) signaling pathway (AID 1259385; calls by dose curve; also: nearly all actives have a fitted effect of over 20% in size). In a few lines: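 TSHR-HEK293 cells were plated and held 18 h at 37C/5% CO2, then given compound plus Ro20-1724 and stimulated with TSH at 1.5 ng/mL final. After 30 min at room temperature, cAMP was detected with cAMP-d2/anti-cAMP-cryptate (1 h) by fluorescence.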
In general terms: Quantitative high-throughput screening tests each substance at several concentrations.

A short description of experiment [2]: qHTS assay to identify small molecule agonists of the estrogen receptor alpha (ER-alpha) signaling pathway in the presence of an antagonist - cell viability counter screen (AID 1259386).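 Also: series mostly up to about 92 µM; cells exposed to compounds for 22 h at 37 °C before the viability read; nearly all actives have a fitted effect of over 30% in size.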 The method in brief: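 Fluorescent CellTiter-Fluor viability signal from VM7Luc4E2 cells, with the reagent added during the final hour of a 22hr compound exposure at 37C in the presence of 10.0nM ICI-182,780.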

The nature of experiment [3]: qHTS assay to identify small molecule antagonists of the progesterone receptor (PR) signaling pathway - cell viability counter screen (AID 1346798). Also: series mostly up to about 92 µM; nearly all actives have a fitted effect of over 50% in size. In a few lines:
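Viability was determined by ATP-based luminescence (CellTiter-Glo) in PR-UAS-bla HEK293T cells cultured in 2% charcoal-stripped serum and incubated 16 hr with compounds under R5020 stimulation.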

Experiment [4] can be described thus: qHTS assay to identify small molecule agonists of the progesterone receptor (PR) signaling pathway - cell viability counter screen (AID 1346799; calls by dose curve; also: nearly all actives have a fitted effect of over 45% in size). In a few lines:
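Viability was scored by ATP luminescence (CellTiter-Glo, 30 min, room temperature) in the same wells used for the reporter readout, after 16 hr compound exposure of PR-UAS-bla HEK293T cells.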

Experiment [5] in a line: qHTS assay to identify small molecule antagonists of the TGF-beta/Smad signaling pathway - cell viability counter screen (AID 1346824). Also: nearly all actives have a fitted effect of over 50% in size. In a few lines:
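SBE-bla HEK 293T cells were plated overnight at 37 C, then given compounds in DMSO plus TGF-beta1 (added as 0.25 ng/mL solution) for 5 hr. After the bla read, CellTiter-Glo was added to the same wells and luminescence read after 30 min at room temperature.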

Experiment [6] can be described thus: qHTS assay to identify small molecule agonists of the TGF-beta/Smad signaling pathway - cell viability counter screen (AID 1346829). Also: top concentration of the series differs between compounds; nearly all actives have a fitted effect of over 45% in size. The method in brief:
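CellTiter-Glo luminescence readout; SBE-bla HEK 293T cells, overnight plating, compound 5 hr at 37 C/5% CO2, then bla substrate 2 hr RT, then CellTiter-Glo 30 min RT.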

A short description of experiment [7]: qHTS assay to identify small molecule agonists of the TGF-beta/Smad signaling pathway (AID 1346859; active = well fitted activation curve with a large enough effect in the signal ratio in the repeat runs, not every such curve was filed as active; the % refers to the signal ratio; also: series mostly up to about 77 µM). The method in brief: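 Dual-wavelength fluorescence (460/530 nm emission) quantified beta-lactamase expression under the Smad binding element in HEK 293T cells following 5 hr compound treatment at 37 C.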
The target of experiment [8] is Thyrotropin-releasing hormone receptor (Homo sapiens) (UniProt P34981). Kind of experiment: qHTS assay to identify small molecule antagonists of the thyrotropin-releasing hormone receptor (TRHR) signaling pathway (AID 1346877; active = well fitted inhibition curve with a large enough effect in the repeat runs, not every such curve was filed as active; also: series mostly up to about 51 µM). In a few lines: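 In this cell-based calcium flux format, HEK293 cells expressing TRHR received test compound for 5 min before the agonist TRH (1 nM final). Dye loading lasted 2 h at 37 °C.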

Experiment [9] shares this target. Kind of experiment: qHTS assay to identify small molecule agonists of the thyrotropin-releasing hormone receptor (TRHR) signaling pathway (AID 1346891; calls by dose curve; also: series mostly up to about 58 µM). The method in brief:
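Kinetic fluorescence (3 min, 1 s intervals) reported intracellular calcium after compound transfer onto TRHR-Hek293 cells pre-loaded with dye for 2 h at 37 °C.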

Experiment [10] can be described thus: Human pregnane X receptor (PXR) small molecule agonists, qHTS cell viability counter screen (AID 1346977). Also: nearly all actives have a fitted effect of over 50% in size. In a few lines:
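HepG2 cells stably carrying the PXR-Luc reporter are cultured with 5% charcoal-stripped FBS and treated with compounds for 24hr. CellTiter-Fluor is added at 23hr and fluorescence is read after 1hr.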

Experiment [11] can be described thus: Caspase-3/7 induction in HepG2 cells by small molecules, qHTS assay (AID 1346978). Also: nearly all actives have a fitted effect of over 15% in size. In a few lines:
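Wild-type HepG2 cells (2,000/well) were settled 5 h at 37 C, 5% CO2, then exposed to compounds in DMSO for 17 h. Caspase-3/7 activity was read by luminescence 30 min after adding Caspase-Glo 3/7 reagent at room temperature.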

Experiment [12] can be described thus: Caspase-3/7 induction in CHO-K1 cells by small molecules, qHTS cell viability counter screen (AID 1346979). Also: nearly all actives have a fitted effect of over 35% in size. In a few lines:
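Seeding: 1,500 CHO-K1 cells/well. Rest: 5hr, 37C. Treatment: compounds in DMSO, 16hr. Read: CellTiter-Fluor, 1hr, fluorescence.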

The nature of experiment [13]: Caspase-3/7 induction in CHO-K1 cells by small molecules, qHTS assay (AID 1346980). Also: nearly all actives have a fitted effect of over 15% in size. In a few lines: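 Wild-type cells were seeded at 1,500 per well and settled 5 hr at 37 C, 5% CO2, then exposed to DMSO-dissolved compounds for 17 hr. Caspase-Glo 3/7 reagent was added, and luminescence was read after 30min at room temperature.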
Experiment [14] can be described thus: Caspase-3/7 induction in HepG2 cells by small molecules, qHTS cell viability counter screen (AID 1346981). Also: series mostly up to about 92 µM; nearly all actives have a fitted effect of over 30% in size. The method in brief: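 Counter screen for cytotoxicity: HepG2 exposed 16 hr to compounds, then CellTiter-Fluor viability signal (fluorescence, 1 hr reagent incubation).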
Experiment [15] deals with Nuclear receptor subfamily 1 group I member 2 (Homo sapiens) (UniProt O75469). Description: Human pregnane X receptor (PXR) small molecule agonists, qHTS assay (AID 1346982). Also: nearly all actives have a fitted effect of over 35% in size. In a few lines: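 Luminescence (ONE-Glo, 30 min RT) after 24 hr compound exposure of PXR-Luc HepG2 cells; cells rested 5 hr post-plating in 5% charcoal-stripped FBS medium.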
For experiment [16], the target named is Nuclear receptor subfamily 1 group I member 2 (Rattus norvegicus) (UniProt Q9R1A7). Kind of experiment: Rat pregnane X receptor (rPXR) activation by small molecules, qHTS assay (AID 1346983). Also: nearly all actives have a fitted effect of over 20% in size. The following applies: rPXR luciferase reporter cells, One-Glo luminescence, 24 h; hits give high values. The method in brief: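 Cell-based rPXR luciferase reporter assay, 2,000 cells per well, rested 5hr at 37 C before compound addition in DMSO, then 24 hr at 37 C. One-Glo reagent was added and luminescence read after 30 min at room temperature.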

Experiment [17] has as its target Nuclear receptor subfamily 1 group I member 2 (Homo sapiens) (UniProt O75469). Kind of experiment: CYP3A4 induction through human pregnane X receptor (PXR) by small molecules, qHTS assay (AID 1346984). Also: nearly all actives have a fitted effect of over 40% in size. The method in brief: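 DPX-2 reporter cells; 24h cpd, 37C; Luciferin-IPA 3uM final x3h; One-Glo 30 min RT; lumi read.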
The target is the same in experiment [18]. Description: Human pregnane X receptor (PXR) activation by small molecules, qHTS assay (AID 1346985). Also: nearly all actives have a fitted effect of over 40% in size. Also: potency is read from the fitted curve at half-maximal effect. In a few lines: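 DPX-2 cells (HepG2 co-transfected with a PXR response element and a CYP3A4-promoter luciferase construct) were seeded at 2,000 per well, rested 5 hr at 37C, then exposed to DMSO-dissolved compounds for 24 hr. Activation was read as luciferase luminescence.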

The target of experiment [19] is Progesterone receptor (Homo sapiens) (UniProt P06401). Description: qHTS assay to identify small molecule antagonists of the progesterone receptor (PR) signaling pathway (AID 1346795; active = well fitted inhibition curve with a large enough effect in the signal ratio in the repeat runs, not every such curve was filed as active; the % refers to the signal ratio). The method in brief: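 After 6 hr plating at 37C in 2% stripped-serum medium, PR-UAS-bla HEK293T cells got compounds, then 1 nM R5020. Sixteen hours later, LiveBLAzer substrate was applied for 2 hr at room temperature and fluorescence was recorded.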

Unmarked numbers belong to inactive results. Records with an inconclusive call do not appear. Active and inactive are the calls of the source. Unless noted, calls follow the shape of the dose curve; as a rule, active = well fitted curve in the direction sought with a large enough effect in the repeat runs; inconclusive = weak or mixed curves; inactive = no such curve, though single readings can be large; an effect the other way counts as inactive or inconclusive.
% is scaled to controls: 0 for no effect and ±100 for the full control effect.

Chain of Thyrotropin-releasing hormone receptor (Homo sapiens) (P34981 whole entry, looked up): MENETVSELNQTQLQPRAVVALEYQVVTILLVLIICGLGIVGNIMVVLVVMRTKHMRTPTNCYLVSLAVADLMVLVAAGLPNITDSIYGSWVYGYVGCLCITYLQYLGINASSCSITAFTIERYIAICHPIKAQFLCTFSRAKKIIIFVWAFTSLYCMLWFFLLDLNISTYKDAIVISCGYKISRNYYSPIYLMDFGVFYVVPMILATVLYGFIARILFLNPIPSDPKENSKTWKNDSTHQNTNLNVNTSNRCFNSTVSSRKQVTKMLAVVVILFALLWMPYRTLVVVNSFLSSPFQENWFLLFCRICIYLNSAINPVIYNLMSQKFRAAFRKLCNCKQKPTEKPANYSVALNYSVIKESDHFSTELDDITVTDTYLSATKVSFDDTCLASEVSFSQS
Chain of Nuclear receptor subfamily 1 group I member 2 (Rattus norvegicus) (Q9R1A7 whole entry, looked up): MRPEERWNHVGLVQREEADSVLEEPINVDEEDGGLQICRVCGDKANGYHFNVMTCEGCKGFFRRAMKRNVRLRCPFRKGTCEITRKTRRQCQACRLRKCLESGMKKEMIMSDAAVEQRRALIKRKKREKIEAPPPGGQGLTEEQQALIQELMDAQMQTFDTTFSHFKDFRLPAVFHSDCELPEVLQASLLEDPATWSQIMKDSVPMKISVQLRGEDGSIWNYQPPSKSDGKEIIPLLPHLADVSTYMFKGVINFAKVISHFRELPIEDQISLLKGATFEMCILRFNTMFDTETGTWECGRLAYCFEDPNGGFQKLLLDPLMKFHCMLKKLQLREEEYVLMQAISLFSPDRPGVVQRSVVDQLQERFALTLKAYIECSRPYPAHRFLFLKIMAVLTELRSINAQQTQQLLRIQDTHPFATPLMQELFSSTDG
Chain of Progesterone receptor (Homo sapiens) (P06401 whole entry, looked up): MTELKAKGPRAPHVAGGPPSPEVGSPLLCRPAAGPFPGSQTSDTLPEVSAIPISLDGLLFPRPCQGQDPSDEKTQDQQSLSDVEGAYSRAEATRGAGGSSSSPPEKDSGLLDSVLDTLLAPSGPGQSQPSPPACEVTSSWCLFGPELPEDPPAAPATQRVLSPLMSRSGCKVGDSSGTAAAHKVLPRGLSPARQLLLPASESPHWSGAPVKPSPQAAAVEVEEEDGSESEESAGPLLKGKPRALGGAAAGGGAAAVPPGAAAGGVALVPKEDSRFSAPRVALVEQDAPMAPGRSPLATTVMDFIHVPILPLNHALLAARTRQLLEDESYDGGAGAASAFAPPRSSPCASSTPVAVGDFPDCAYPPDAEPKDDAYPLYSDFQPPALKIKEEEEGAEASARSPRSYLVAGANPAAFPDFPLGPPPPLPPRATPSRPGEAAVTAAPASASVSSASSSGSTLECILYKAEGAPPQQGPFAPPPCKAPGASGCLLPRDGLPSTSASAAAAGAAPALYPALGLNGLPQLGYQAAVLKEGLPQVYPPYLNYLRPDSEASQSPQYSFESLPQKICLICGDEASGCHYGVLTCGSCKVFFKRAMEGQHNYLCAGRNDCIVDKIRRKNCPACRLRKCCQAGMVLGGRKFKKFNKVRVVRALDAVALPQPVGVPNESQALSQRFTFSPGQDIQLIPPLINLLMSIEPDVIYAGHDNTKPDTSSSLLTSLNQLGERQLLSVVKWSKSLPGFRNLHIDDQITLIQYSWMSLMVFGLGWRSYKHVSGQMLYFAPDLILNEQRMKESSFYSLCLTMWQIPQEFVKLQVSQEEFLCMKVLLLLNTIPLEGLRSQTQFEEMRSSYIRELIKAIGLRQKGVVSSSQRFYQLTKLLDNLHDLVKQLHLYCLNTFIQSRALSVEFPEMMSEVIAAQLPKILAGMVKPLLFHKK
Chain of Thyrotropin receptor (Homo sapiens) (P16473 whole entry, looked up): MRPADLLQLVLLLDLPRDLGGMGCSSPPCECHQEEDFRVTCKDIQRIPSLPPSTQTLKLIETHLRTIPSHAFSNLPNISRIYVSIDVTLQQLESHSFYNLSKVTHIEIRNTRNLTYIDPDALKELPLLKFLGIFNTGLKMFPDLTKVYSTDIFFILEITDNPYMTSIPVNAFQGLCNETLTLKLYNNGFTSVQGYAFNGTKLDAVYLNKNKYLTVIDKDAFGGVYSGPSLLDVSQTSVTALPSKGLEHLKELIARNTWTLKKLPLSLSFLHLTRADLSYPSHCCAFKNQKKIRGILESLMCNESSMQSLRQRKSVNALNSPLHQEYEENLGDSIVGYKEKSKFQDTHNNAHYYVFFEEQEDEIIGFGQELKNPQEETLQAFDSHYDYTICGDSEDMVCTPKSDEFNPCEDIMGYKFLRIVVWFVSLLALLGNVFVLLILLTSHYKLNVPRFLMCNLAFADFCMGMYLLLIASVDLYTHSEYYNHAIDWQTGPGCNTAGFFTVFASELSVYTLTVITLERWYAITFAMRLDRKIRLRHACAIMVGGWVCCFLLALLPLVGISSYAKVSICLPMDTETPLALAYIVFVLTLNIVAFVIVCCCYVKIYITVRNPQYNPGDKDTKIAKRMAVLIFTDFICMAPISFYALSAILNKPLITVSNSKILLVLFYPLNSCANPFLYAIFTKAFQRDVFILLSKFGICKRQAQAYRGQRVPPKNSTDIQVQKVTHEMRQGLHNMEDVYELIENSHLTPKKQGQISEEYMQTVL
Chain of Nuclear receptor subfamily 1 group I member 2 (Homo sapiens) (O75469 whole entry, looked up): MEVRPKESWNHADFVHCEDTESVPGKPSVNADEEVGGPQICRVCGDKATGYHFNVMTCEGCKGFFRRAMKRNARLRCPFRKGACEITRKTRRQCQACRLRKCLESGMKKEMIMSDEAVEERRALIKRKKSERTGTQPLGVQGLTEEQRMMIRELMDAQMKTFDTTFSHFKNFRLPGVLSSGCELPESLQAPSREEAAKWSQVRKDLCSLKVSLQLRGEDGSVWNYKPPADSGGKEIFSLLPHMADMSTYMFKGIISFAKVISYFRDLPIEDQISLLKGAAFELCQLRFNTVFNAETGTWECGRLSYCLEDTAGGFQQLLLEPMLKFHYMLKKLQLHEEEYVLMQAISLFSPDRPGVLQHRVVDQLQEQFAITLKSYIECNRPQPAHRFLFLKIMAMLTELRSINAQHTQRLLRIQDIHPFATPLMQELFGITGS

As for `Cc1c(NC(C)C)c(=O)n(-c2ccccc2)n1C`, the Potency entry in [1], in experiment [2], in experiment [3], in experiment [4], in experiment [5] and in experiment [10] was “inactive” each time. For the same compound, the Potency result in [11], in experiment [12], in experiment [14], in experiment [15], in [17] and in experiment [18] was “inactive” in each case. The compound was called inactive in [6], in experiment [7], in [8], in experiment [9] and in experiment [13]. In addition, the max activation in experiment [16] is -1.85%.
`C=CCOCC(CC)(CO)COCC=C`: the Potency result in experiment [1], in experiment [2], in experiment [19], in [3], in experiment [4] and in experiment [5] was “inactive” throughout. Also, the Potency result in [10], in experiment [11], in experiment [12], in experiment [14] and in experiment [15] was “inactive” each time. Besides, the compound was called inactive in [6], in experiment [7], in experiment [8], in [9] and in experiment [13].
With `CC(=O)CC(C)C`, the Potency result in [1], in [2], in experiment [3], in [4], in [5] and in experiment [10] was “inactive” each time. Also, the Potency entry in [11], in [12], in experiment [14] and in [15] was “inactive” throughout. Moreover, the compound was classed as inactive in experiment [6], in experiment [7] and in [13].
Regarding `CC(C)(O)C#CC(C)(C)O`, the Potency entry in [1], in experiment [2], in experiment [19], in experiment [3], in experiment [4] and in [5] was “inactive” each time. Also, the Potency entry in experiment [10], in experiment [11], in experiment [12], in experiment [14] and in [15] was “inactive” in each case. The compound was classed as inactive in experiment [6], in [7], in experiment [8], in experiment [9] and in experiment [13].
As for `CC[N+](C)(C)c1cccc(O)c1`, the Potency entry in experiment [1], in experiment [2], in [3], in experiment [4], in experiment [5] and in experiment [10] was “inactive” each time. Moreover, the Potency result in experiment [12] and in [14] was “inactive” throughout. Besides, the result in experiment [6], in experiment [7] and in experiment [13] was inactive. Besides, the max activation in experiment [16] is -3.46%.
As to `COc1cc(C(=O)N2CCCCCCC2)cc(OC)c1OC`, the Potency result in [1], in experiment [2], in experiment [19], in [3], in [4] and in experiment [5] was “inactive” throughout. The Potency entry in [11], in experiment [12] and in experiment [14] was “inactive” each time. The compound was classed as inactive in experiment [6], in experiment [7], in experiment [8], in experiment [9] and in [13]. Also, the max activation in experiment [16] was -0.931%. Further, in experiment [18], the Potency was 15.8 µM (active).
Consider `CC(C)NCC(O)c1ccc(NS(C)(=O)=O)cc1` (centres undefined), for which the Potency result in [1], in [2], in experiment [19], in experiment [3], in [4] and in [5] was “inactive” each time. The Potency result in [11], in experiment [12], in experiment [14], in [15], in [17] and in experiment [18] was “inactive” throughout. Besides, the result in experiment [6], in experiment [7], in experiment [8], in experiment [9] and in [13] was inactive. Moreover, the max activation in [16] was -1.64%.
